{"source": "PubChem BioAssay AID686921", "about": "(National Center for Advancing Translational Sciences (NCATS), 2013)", "note": "Activity calls are given as the source filed them. The call rests on the fitted dose curve; in most records, active means well fitted curve in the direction sought with a large enough effect; inconclusive means small, poorly fitted or top-dose-only effect, or another doubt; inactive means no such curve, though single readings can be large or run the other way.", "data": [{"experiment": "qHTS screen for inhibitors of ELG1-dependent DNA repair in human embryonic kidney (HEK293T) cells expressing luciferase-tagged ELG1: 5FU Viability Assay for probe SAR", "details": "HEK293T ELG1-luc, CellTiter-Glo viability, 16 h; series mostly up to 46.1 µM", "source_text": "Cancer cells divide rapidly compared to normal cells in the body. During cell division, cancer cells need to duplicate their genome by DNA replication. The failure of genome duplication leads to cancer cells' death. Therefore, inhibitors of DNA replication could specifically kill cancer cells. Based on this concept, many chemotherapeutic agents were developed and have been used to treat cancer patients. However, there are a limited number of agents available in the clinical setting, and some of those that do exist have low efficacy and severe side effects. Therefore, if we can find the compounds that effectively block DNA replication either by directly damaging DNA or by inhibiting other cellular mechanisms, the options for cancer treatment will be broadened. With this in mind, we developed a quantitative high-throughput ELG1-luciferase reporter gene assay. Small molecules that specifically block ELG1 function in response to DNA damage can be identified by monitoring the suppression of luciferase activity. Since ELG1 defines a pathway for repairing DNA damage, agents blocking ELG1 function can be used to sensitize cancer cells to chemotherapeutic agents whose mechanism of action involves the induction of DNA damage. Cytotoxicity of the active compounds in the ELG1 qHTS assay (AID 493107) was assessed using the CellTiter-Glo Luminescent Cell Viability Assay kit (Promega, USA). CellTiter-Glo measures the intracellular ATP present in metabolically active cells using Ultra-Glo as the luciferase to detect ATP levels. In brief, the luciferase in the buffer catalyzes the oxidation of luciferin to oxyluciferin and light which is dependent on ATP. […] DMSO and wells with media alone were used as positive and negative controls, respectively. Inactivity to this assay is the desirable outcome. NIH Molecular Libraries Probe Production Network [MLPCN] NIH Chemical Genomics Center [NCGC] MLPCN Grant: R03 MH092164 Assay Provider: Kyungjae Myung, NHGRI, NIH\nELG1-luc HEK293T cells will be seeded in 1536-well plates at a density of 2,000 cells/well. Approximately 5 hours after plating, compounds will be added to the plate by pin tool transfer and 5-fluorouridine will be added by FRD dispenser (final concentration of 5-fluorouridine =10 µM). 16 hours following the addition of the compounds, cell viability will be measured using CellTiter Glo.", "values": [{"molecule": "Fc1cc(Nc2nc(-c3ccncc3)nc3ccccc23)ccc1-c1cccnc1", "outcome": "inactive"}, {"molecule": "Fc1ccc(-c2nc(-c3ccncc3)nc3ccccc23)cc1F", "outcome": "inactive"}, {"molecule": "N#Cc1cnccc1-c1nc(Nc2ccc(F)c(F)c2)c2ccccc2n1", "outcome": "inactive"}, {"molecule": "Cc1cc(-c2nc(Nc3ccc(F)c(F)c3)c3ccccc3n2)cc(C)n1", "outcome": "inactive"}, {"molecule": "COc1nccc(-c2nc(Nc3ccc(F)c(F)c3)c3ccccc3n2)c1Cl", "outcome": "inactive"}, {"molecule": "Fc1cc(Nc2nc(-c3ccncc3)nc3ccccc23)ccc1-c1cccc(OC(F)(F)F)c1", "outcome": "inactive"}, {"molecule": "Fc1cc(Nc2nc(-c3ccncc3)nc3ccccc23)ccc1-c1cccc(OC(F)F)c1", "outcome": "inactive"}, {"molecule": "COc1ccc(Nc2nc(-c3ccncc3)nc3ccccc23)cc1F", "outcome": "inactive"}, {"molecule": "Fc1cc(Nc2nc(-c3ccncc3)nc3ccccc23)ccc1-n1cncn1", "outcome": "inactive"}, {"molecule": "Fc1cc(Nc2nc(-c3ccncc3)nc3ccccc23)ccc1-c1ccnc(C(F)(F)F)c1", "outcome": "inactive"}, {"molecule": "Cc1noc(C)c1-c1ccc(Nc2nc(-c3ccncc3)nc3ccccc23)cc1F", "outcome": "inactive"}, {"molecule": "Nc1cc(-c2nc(Nc3ccc(F)c(F)c3)c3ccccc3n2)ccn1", "outcome": "inactive"}, {"molecule": "Fc1cc(Nc2nc(-c3ccncc3)nc3ccccc23)ccc1N1CCNCC1", "outcome": "inactive"}, {"molecule": "Fc1cc(Nc2nc(-c3ccncc3)nc3ccccc23)ccc1-c1cccc(C(F)(F)F)c1", "outcome": "inactive"}, {"molecule": "COc1cc(-c2nc(Nc3ccc(F)c(F)c3)c3ccccc3n2)cc(OC)n1", "outcome": "inactive"}, {"molecule": "COc1cc(Nc2nc(-c3ccncc3)nc3ccccc23)ccc1N1CCN(C)CC1", "outcome": "inactive"}, {"molecule": "COc1ccc(-c2nc(Nc3ccc(F)c(F)c3)c3ccccc3n2)cc1", "outcome": "inactive"}, {"molecule": "c1ccc2c(Nc3ccn[nH]3)nc(-c3ccncc3)nc2c1", "outcome": "inactive"}, {"molecule": "COc1ccc(-c2ccc(Nc3nc(-c4ccncc4)nc4ccccc34)cc2F)cc1F", "outcome": "inactive"}, {"molecule": "COc1cc(Nc2nc(-c3ccncc3)nc3ccccc23)ccc1Cl", "outcome": "inactive"}, {"molecule": "Fc1cc(Nc2nc(-c3ccncc3)nc3ccccc23)ccc1-c1ccc(F)c(F)c1F", "outcome": "inactive"}, {"molecule": "Fc1ccc(Nc2nc(-c3ccncc3)nc3ccccc23)cc1F", "outcome": "inactive"}, {"molecule": "Oc1ccc(Nc2nc(-c3ccncc3)nc3ccccc23)cc1F", "outcome": "inactive"}, {"molecule": "COc1cc(Nc2nc(-c3ccncc3)nc3ccccc23)ccc1F", "outcome": "inactive"}, {"molecule": "CCOC(=O)c1ccc2c(c1)c(C(C)=O)c(C)n2-c1ccc(OC)cc1", "outcome": "inactive"}, {"molecule": "CSc1ccccc1-c1ccc(Nc2nc(-c3ccncc3)nc3ccccc23)cc1F", "outcome": "inactive"}, {"molecule": "CN1CCN(c2ccc(Nc3nc(-c4ccncc4)nc4ccccc34)cc2F)CC1", "outcome": "inactive"}, {"molecule": "COC(=O)c1ccc(Nc2nc(-c3ccncc3)nc3ccccc23)cc1OC", "outcome": "inactive"}, {"molecule": "Fc1ccccc1-c1ccc(Nc2nc(-c3ccncc3)nc3ccccc23)cc1F", "outcome": "inactive"}, {"molecule": "COc1cc(-c2nc(Nc3ccc(F)c(F)c3)c3ccccc3n2)c(F)cn1", "outcome": "inactive"}, {"molecule": "Fc1cc(Nc2nc(-c3ccncc3)nc3ccccc23)ccc1N1CCCCC1", "outcome": "inactive"}, {"molecule": "Fc1ccc(-c2ccc(Nc3nc(-c4ccncc4)nc4ccccc34)cc2F)c(Cl)c1", "outcome": "inactive"}, {"molecule": "N#Cc1cc(-c2nc(Nc3ccc(F)c(F)c3)c3ccccc3n2)ccn1", "outcome": "inactive"}, {"molecule": "COc1cnccc1-c1nc(Nc2ccc(F)c(F)c2)c2ccccc2n1", "outcome": "inactive"}, {"molecule": "Cc1cnccc1-c1nc(Nc2ccc(F)c(F)c2)c2ccccc2n1", "outcome": "inactive"}, {"molecule": "Fc1ccc(Nc2nc(-c3ccncc3Cl)nc3ccccc23)cc1F", "outcome": "inactive"}, {"molecule": "Cc1ccc(Nc2nc(-c3ccncc3)nc3ccccc23)cc1F", "outcome": "inactive"}, {"molecule": "Fc1cc(Nc2nc(-c3ccncc3)nc3ccccc23)ccc1C(F)(F)F", "outcome": "inactive"}, {"molecule": "Fc1cc(-c2nc(Nc3ccc(F)c(F)c3)c3ccccc3n2)ccn1", "outcome": "inactive"}, {"molecule": "Fc1ccc(-c2ccc(Nc3nc(-c4ccncc4)nc4ccccc34)cc2F)c(F)c1", "outcome": "inactive"}]}]}
